Screens as filed in PubChem.
Compounds with a hit are over-represented: about 2.5% of the library has one in this group of screens.
TWEAK-Fn14 inh = inhibitors of TWEAK-Fn14 interaction signaling; TWEAK-stimulated Fn14 reporter cells, luciferase luminescence, 8 h; inhibition, % at 10 µM; 360,000 tested, 2% active; AID 1159606; in the data active = inhibition above about 50%
LGR2 antag = blocks bursicon-induced cAMP signaling via Drosophila LGR2. HEK293 LGR2, CRE-luciferase, bursicon-stimulated, 4 h. inhibition, % at 9.99 µM. 380,000 tested, 0.35% active. AID 720647;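 active = drop in luminescence signal, shown as inhibition above about 50% in the replicate tests, limit read from the data, passing the limit was not always enough; inconclusive = probably only some replicates passing the limit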;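 note: agonist challenge used bursicon conditioned medium at about half maximal strength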
EBV LMP1 NFkB = inhibitors of Epstein-Barr LMP1-induced NF-kappaB reporter | LMP1-induced NF-kappaB luciferase reporter cells, luminescence | inhibition, % at 12.5 µM | 350,000 tested, 0.69% active; in the data active = inhibition above about 41%; inconclusive = no clear call, values can overlap the other calls;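 note: 0% = neutral control wells and 100% = reference inhibitor control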
EWS-Fli block = inhibitors of EWS/Fli oncoprotein transcriptional activity; A673 NR0B1-luciferase reporter, viability-normalised; inhibition, % at 12.6 µM; 350,000 tested, 0.67% active;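 active = mean inhibition of at least 50% after viability correction, with every replicate also passing that limit; inconclusive = mean reaches 50% but only one of two replicates passes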;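 note: firefly luciferase signal divided by Alamar Blue viability fluorescence both relative to DMSO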
TROY NFkB inh = TROY signaling inhibition; Q293 LMP1-TROYcd NF-kB luciferase reporter, 4 h; inhibition, % at 10 µM; 360,000 tested, 0.98% active;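 active = compounds whose plate-normalised and pattern-corrected inhibition of the luciferase reporter signal at the single screening dose is 50% or more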
DNA binder FP = small molecule DNA binding by fluorescence polarization; shares compounds with EWS-Fli block; salmon sperm DNA acridine orange fluorescence polarization; AC35, µM (highest dose often 68 µM), without a hit: at the highest dose activity change, negative = DNA binding; 640 tested, 2% active; AID 720586;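 active = fitted curve reaches a 35% signal fall AC35 below twice the sample's top valid tested dose, actives reach about 48 µM in these data; inactive = the rest, including activity in the rising direction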;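 note: lower polarization ratio signals compound binding to DNA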
Active calls of the source: *; ? = inconclusive; nt = no result shown; [ ] = dose if it differs, or a comment.

SMILES	TWEAK-Fn14 inh	LGR2 antag	EBV LMP1 NFkB	EWS-Fli block	TROY NFkB inh	DNA binder FP
COc1ccc(N(CC(=O)NC2CC3CCC2C3)S(=O)(=O)c2ccc(C)cc2)cc1OC (configuration not stated)	6.5	-2.5	0.1	-1.1	2.0	nt
COc1ccc2oc(C(=O)NCCc3ccccc3)c(C)c2c1	81.6*	?	53.8*	68.7*	70.4*	-12.1%
Nc1nc(N)c2cc(Sc3ccc4ccccc4c3)ccc2n1	52.1*	18.5	nt	68.9*	84.0*	-4.4%
Cc1cccc(/C=N/Nc2ccc3ccccc3n2)c1	92.8*	79.3*	74.1*	74.1*	84.4*	-0.7%
ON=C1c2ccccc2-c2ccc(O)cc21	26.1	-55.6	-0.8	-1.8	-29.9	nt
COc1ccccc1-c1cn(CC[C@H]2CC[C@@H](NC(=O)C3CCCC3)[C@@H](CO)O2)nn1	nt	24.7	nt	57.5*	nt	-15.6%
O=C(NCC[C@@H]1CC[C@@H](NS(=O)(=O)c2cccc(F)c2)[C@@H](CO)O1)C1CCCCC1	nt	7.1	nt	7.2	nt	nt
Cc1ccc2nc(NC(=O)c3ccc(-c4nc5ccccc5s4)s3)sc2c1	49.1	-15.9	-62.2	-4.2	-9.8	nt
COc1ccc(CC(=O)Nc2nc(-c3ccc(OC)c(OC)c3)cs2)cc1OC	46.3	13.9	28.6	10.5	42.3	nt
COc1ccc(-c2cn(-c3ccc(OC)cc3)c3[n+]2-c2ccccc2CC3)cc1	47.3	23.5	28.6	74.5*	34.4	-5.1%
CN(C)C(=O)c1cccc(-c2ccc3c(c2)[C@H]2[C@H](CCN2C(=O)C2CCCCC2)[C@@H](CO)N3)c1	nt	-9.8	nt	-2.9	nt	nt
COc1cc(C(c2c(C)[nH][nH]c2=O)c2c(C)[nH][nH]c2=O)ccc1OC(C)C	2.7	5.6	7.5	77.9*	12.7	-15.9%
O=C(Sc1cccc2cccnc12)c1ccccc1Br	101.2*	-1.9	-23.0	50.5*	-19.4	-0.8%
O=C1C(=O)N(CCS(=O)(=O)c2ccccc2)c2ccc(Cl)cc21	-0.6	0.9	-5.3	57.4*	3.0	-8.7%
COc1ccc(C/C(C)=N/NC(=S)Nc2ccc(C(C)C)cc2)cc1	-29.9	-16.8	3.6	nt	-16.0	nt
O=C(C[C@H]1CC[C@@H]2[C@H](COC[C@H](O)CN2C(=O)Nc2ccccc2)O1)NC1Cc2ccccc2C1	nt	18.0	nt	-14.7	nt	nt
CCCNC(=O)[C@H]1[C@H](CO)[C@H]2Cn3c(ccc(C4=CCCCC4)c3=O)[C@@H]1N2CCC	nt	-5.7	nt	3.6	nt	nt
C[C@H](CO)N1C[C@H](C)[C@H](CN(C)C)Oc2ccc(NC(=O)Cc3cn(C)c4ccccc34)cc2C1=O	nt	-13.2	nt	nt	nt	nt
Cc1noc(C)c1S(=O)(=O)Nc1ccc2c(c1)CC(=O)N([C@@H](C)CO)C[C@@H](C)[C@H](CN(C)S(=O)(=O)c1ccccc1)O2	nt	-3.4	nt	-4.5	nt	nt
C[C@@H]1CN([C@@H](C)CO)C(=O)c2cc(NS(=O)(=O)c3cccs3)ccc2O[C@@H](C)CCCCO[C@H]1CN(C)C(=O)CCCN(C)C	nt	7.9	nt	-12.4	nt	nt
COc1cc(/C=C/C(=O)CC(=O)/C=C/c2ccc(O)c(OC)c2)ccc1O	28.6	nt	-23.8	72.8*	4.6	40.2µM*
COc1cccc(CNc2nc3cc(-c4cccc(C(F)(F)F)c4)sc3c(=O)n2C)c1OC	37.8	-3.2	nt	18.3	10.1	nt
CN(Cc1cnc2nc(N)nc(N)c2n1)c1ccc(C(=O)N[C@@H](CCC(=O)O)C(=O)O)cc1	2.1	-4.4	?	64.0*	-0.3	-2.6%
Cc1cc(-c2nc3cc(F)ccc3s2)ccc1N	75.2*	64.2*	11.3	73.8*	34.2	-1.3%
CO[C@@H]1CN(C)C(=O)c2ccc(NC(=O)c3cc(C)on3)cc2OC[C@@H](C)N(C(=O)C2CC2)C[C@@H]1C	nt	1.2	nt	0.0	nt	nt
SMILES	TWEAK-Fn14 inh	LGR2 antag	EBV LMP1 NFkB	EWS-Fli block	TROY NFkB inh	DNA binder FP
COc1cccc(-c2ccc([C@@H]3[C@@H](CO)N4CCCCN(C(=O)NC(C)C)C[C@@H]34)cc2)c1	nt	-3.7	nt	nt	nt	nt
C(=N\Nc1ccc2ccccc2n1)/c1ccc2c(c1)OCCO2	101.2*	87.6*	61.1*	85.9*	87.6*	-13.9%
COc1ccc(/C=C2\SC(=O)N(CCCC(=O)Nc3ccc(C(=O)O)cc3)C2=O)cc1	83.2*	0.4	49.9*	82.3*	72.8*	5.8%
Nc1nc(=S)c2ncn([C@@H]3O[C@H](CO)[C@@H](O)[C@H]3O)c2[nH]1	12.6	-4.6	-39.5	52.6*	15.3	-13.2%
Nc1ncn([C@@H]2O[C@H](CO)[C@@H](O)[C@H]2O)c(=O)n1	72.5*	?	-51.3	62.2*	27.9	8.2%
CC(C)(C)c1ccc(Cn2c(=O)cnc3ccccc32)cc1	92.1*	59.9*	63.0*	78.3*	81.3*	-12.8%
CC(C)=CCC/C(C)=C/CN1C(=O)N(c2ccc(F)cc2)[C@H]2C[C@@H](c3ccccc3)[C@@H](C)[C@@H](C(=O)N3CCOCC3)C[C@H]21	nt	22.5	nt	51.5*	nt	2.8%
C[C@H](CO)N1C[C@H](C)[C@H](CN(C)C(=O)Nc2ccc(F)cc2)Oc2ncc(C#Cc3cccc(F)c3)cc2C1=O	nt	1.3	nt	-0.2	nt	nt
COc1ccc(/C=C2\SC(=S)N(CCCC(=O)NNC(=O)c3ccccc3O)C2=O)cc1	42.4	8.5	31.1	76.6*	12.6	3.1%
CCOC(=O)Cc1csc(NC(=S)NC(=O)c2ccc(C)cc2)n1	68.2*	-6.0	-2.9	81.7*	26.3	-0.5%
O=C(CNC(c1ccccc1)c1ccccc1)Nc1ccccc1-c1ccccc1	23.4	26.4	-1.3	54.3*	29.1	-10.7%
CN(C)C(=S)N=Nc1[nH]c2ccccc2c1O	nt	nt	nt	60.5*	nt	-6.5%
FC(F)(F)c1cc(-c2ccco2)nc(N2CCN(c3ccccc3)CC2)n1	-0.7	-15.3	-2.0	nt	-1.9	nt
Cc1ccc(Cc2c(-c3ccco3)nc3c(C)cc(Br)cn23)cc1	43.8	5.5	nt	54.4*	2.1	12.8%
CCCc1cc(=O)oc2c3c(c4c(c12)OC(C)(C)C=C4)OC(C)C(C)C3O (configuration not stated)	-15.4	nt	6.4	72.9*	4.6	1.9%
O=c1ccc2ccccc2c2ccccc12	93.9*	3.4	nt	63.0*	52.1*	-11.9%
COc1ccccc1CN1CCN(Cc2ccc3ccccc3c2)CC1	-8.9	-2.5	4.2	15.8	0.7	nt
Cc1ccc(OCCn2c(C)c(/C=N/n3cnnc3)c3ccccc32)cc1	1.8	nt	-3.6	nt	35.4	nt
C[C@H](CO)N1C[C@H](C)[C@@H](CN(C)Cc2ccc(C(=O)O)cc2)Oc2ccc(NS(=O)(=O)c3cccs3)cc2CC1=O	nt	0.7	nt	-2.9	nt	nt
COc1ccc(N=C2C(=O)Nc3ccc(C)c(Br)c32)cc1	-12.9	11.0	-7.0	70.1*	-7.1	-8.1%
CN(CCNC(=O)c1cccc(N2CCCC2=O)c1)Cc1ccccc1	-24.6	nt	5.4	nt	1.4	nt
O=C(NCC[C@@H]1CC[C@@H](NC(=O)c2cnccn2)[C@H](CO)O1)c1ccc2c(c1)OCO2	nt	0.2	nt	2.1	nt	nt
